{
  "source": "the supplement of paper PMC8975748",
  "note": "Where a name gives a salt, the structure may show the parent alone.",
  "data": [
    {"system": "Saccharomyces cerevisiae BY4741 SeMeCo community", "assay": "z-score of subpopulation abundance vs DMSO median, subpopulation auxotrophic for HLUM; higher = larger share of this subpopulation than in DMSO controls", "conditions": "10 µM; 24 h; SM minimal medium; subpopulation (auxotrophy): HLUM", "method": "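Fluorescent four-plasmid SeMeCo (self-establishing metabolically cooperating S. cerevisiae BY4741 community; plasmids pH-mRuby2, pL-mWasabi, pU-eCFP, pM-TagRFP657) was grown 24 h in minimal SM medium with each Selleck FDA-approved drug at 10 µM in 384-well plates. Cells were fixed and imaged by high-content confocal microscopy. For each auxotrophic subpopulation (and the prototroph), a z-score gives the deviation from the DMSO vehicle-control population median.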", "values": [
      {"smiles": "CN1[C@@H]2C[C@@H](OC(=O)[C@H](CO)c3ccccc3)C[C@H]1[C@@H]1O[C@@H]12", "note": "[Scopolamine HBr]", "z-score of subpopulation abundance": -0.88},
      {"smiles": "Cc1cc(C(C#N)c2ccc(Cl)cc2)c(Cl)cc1NC(=O)c1cc(I)cc(I)c1O", "note": "(stereo not given) [Closantel]", "z-score of subpopulation abundance": 0.27},
      {"smiles": "C=CCN1C[C@H](C(=O)N(CCCN(C)C)C(=O)NCC)C[C@@H]2c3cccc4[nH]cc(c34)C[C@H]21", "note": "[Cabergoline]", "z-score of subpopulation abundance": 0.78},
      {"smiles": "N#Cc1nn(-c2c(Cl)cc(C(F)(F)F)cc2Cl)c(N)c1[S+]([O-])C(F)(F)F", "note": "(stereo not given) [Fipronil]", "z-score of subpopulation abundance": -0.22},
      {"smiles": "O=C(O[C@H]1C[N+]2(CCCOc3ccccc3)CCC1CC2)C(O)(c1cccs1)c1cccs1", "note": "[Aclidinium Bromide]", "z-score of subpopulation abundance": -0.18},
      {"smiles": "C[C@H]1O[C@H](O[C@H]2[C@H](O)[C@@H](O)[C@@H](O)[C@H](O)[C@@H]2O)[C@@H](N)C[C@@H]1NC(=N)C(=O)O", "note": "[Kasugamycin hydrochloride]", "z-score of subpopulation abundance": -0.04},
      {"smiles": "C[N+]1(C)[C@@H]2C[C@@H](OC(=O)[C@H](CO)c3ccccc3)C[C@H]1[C@@H]1O[C@@H]12", "note": "[Methscopolamine]", "z-score of subpopulation abundance": 0.24},
      {"smiles": "COc1cc2c(cc1OC)C1CC(=O)C(CC(C)C)CN1CC2", "note": "(stereo not given) [Tetrabenazine (Xenazine)]", "z-score of subpopulation abundance": 2.34},
      {"smiles": "CC(C)(O)C(Cl)(Cl)Cl", "note": "[Chlorobutanol]", "z-score of subpopulation abundance": -0.06},
      {"smiles": "CCN(CC)CCOC(=O)C(O)(c1ccccc1)c1ccccc1", "note": "[Benactyzine hydrochloride]", "z-score of subpopulation abundance": 1.13},
      {"smiles": "CC(C)N(CCC(C(N)=O)(c1ccccc1)c1ccccn1)C(C)C", "note": "(stereo not given) [Disopyramide]", "z-score of subpopulation abundance": 0.82},
      {"smiles": "C#C[C@]1(O)C=C[C@H]2[C@@H]3CCC4=CC(=O)CC[C@@H]4[C@H]3CC[C@@]21CC", "note": "[Gestodene]", "z-score of subpopulation abundance": -0.58},
      {"smiles": "O=c1cccc2n1C[C@@H]1CNC[C@H]2C1", "note": "[Cytisine]", "z-score of subpopulation abundance": -0.32},
      {"smiles": "CCOC(=O)Nc1ccc(NCc2ccc(F)cc2)cc1N", "note": "[Retigabine 2HCl]", "z-score of subpopulation abundance": -0.39},
      {"smiles": "CC(=O)O[C@H]1C[C@@H]2CC[C@@H]3[C@H](CC[C@@]4(C)[C@H]3C[C@H]([N+]3(C)CCCCC3)[C@@H]4OC(C)=O)[C@@]2(C)C[C@@H]1[N+]1(C)CCCCC1", "note": "[Pancuronium dibromide]", "z-score of subpopulation abundance": -0.93},
      {"smiles": "CC[C@H]1[C@@H]2C[C@H]3[C@@H]4N(C)c5ccccc5[C@]45C[C@@H]([C@@H]2[C@H]5O)N3[C@@H]1O", "note": "[Ajmaline]", "z-score of subpopulation abundance": -0.76},
      {"smiles": "COc1ccc(C(CN(C)C)C2(O)CCCCC2)cc1", "note": "(stereo not given) [Venlafaxine HCl]", "z-score of subpopulation abundance": -0.19},
      {"smiles": "COc1ccc(C=O)cc1", "note": "[p-Anisaldehyde]", "z-score of subpopulation abundance": -0.16},
      {"smiles": "C=C[C@H]1CN2CC[C@H]1C[C@H]2[C@H](O)c1ccnc2ccccc12", "note": "[Cinchonidine]", "z-score of subpopulation abundance": 0.1},
      {"smiles": "COc1ccc(C(CN(C)C)C2(O)CCCCC2)cc1", "note": "(stereo not given) [Venlafaxine]", "z-score of subpopulation abundance": -0.12},
      {"smiles": "CCCN1C[C@H](CSC)C[C@@H]2c3cccc4[nH]cc(c34)C[C@H]21", "note": "[Pergolide Mesylate]", "z-score of subpopulation abundance": -0.1},
      {"smiles": "C=CN1CCCC1=O.II", "note": "[Povidone iodine]", "z-score of subpopulation abundance": 0.32},
      {"smiles": "CN1[C@@H]2CC[C@H]1C[C@@H](OC(=O)C(CO)c1ccccc1)C2", "note": "(stereo not given in full) [Atropine sulfate monohydrate]", "z-score of subpopulation abundance": -0.85},
      {"smiles": "CC[N+](C)(CC)CCOC(=O)C(O)(c1ccccc1)c1ccccc1", "note": "[Methylbenactyzine Bromide]", "z-score of subpopulation abundance": -1.18},
      {"smiles": "CCN(C)C(=O)Oc1cccc([C@H](C)N(C)C)c1", "note": "[Rivastigmine Tartrate]", "z-score of subpopulation abundance": -0.16},
      {"smiles": "O=C(O[C@H]1C[C@H]2CC[C@@H](C1)[N+]21CCCC1)C(O)(c1ccccc1)c1ccccc1", "note": "[Trospium chloride]", "z-score of subpopulation abundance": -0.2},
      {"smiles": "C[N+]12CCC(CC1)C(OC(=O)C(O)(c1ccccc1)c1ccccc1)C2", "note": "(stereo not given) [Clidinium Bromide]", "z-score of subpopulation abundance": 0.51},
      {"smiles": "CC[C@@H](C(N)=O)N1CCCC1=O", "note": "[Levetiracetam]", "z-score of subpopulation abundance": -0.38},
      {"smiles": "CC(C)=CCOc1c2occc2cc2ccc(=O)oc12", "note": "[Imperatorin]", "z-score of subpopulation abundance": 0.23},
      {"smiles": "COC(=O)C1=CCCN(C)C1", "note": "[Arecoline HBr]", "z-score of subpopulation abundance": -0.09},
      {"smiles": "CC[C@H]1CN2CC[C@]3(C(=O)Nc4ccccc43)[C@@H]2C[C@@H]1/C(=C\\OC)C(=O)OC", "note": "[Rhynchophylline]", "z-score of subpopulation abundance": 0},
      {"smiles": "CN(C)C(=O)Oc1ccc[n+](C)c1", "note": "[Pyridostigmine Bromide]", "z-score of subpopulation abundance": -1.14},
      {"smiles": "CC(NC(C)(C)C)C(=O)c1cccc(Cl)c1", "note": "(stereo not given) [Amfebutamone (Bupropion) HCl]", "z-score of subpopulation abundance": 0.09},
      {"smiles": "CN(C)C(=O)Oc1cccc([N+](C)(C)C)c1", "note": "[Neostigmine Bromide]", "z-score of subpopulation abundance": -0.18},
      {"smiles": "COc1ccc2[nH]cc(CCN)c2c1", "note": "[5-Methoxytryptamine]", "z-score of subpopulation abundance": 0.69},
      {"smiles": "C[C@@H]1O[C@@H](O[C@H]2C[C@@H](O)[C@]3(CO)[C@H]4[C@H](O)C[C@]5(C)[C@@H](C6=CC(=O)OC6)CC[C@]5(O)[C@@H]4CC[C@]3(O)C2)[C@H](O)[C@H](O)[C@H]1O", "note": "[Ouabain]", "z-score of subpopulation abundance": -0.91},
      {"smiles": "Nc1nc(N)nc(NC2CC2)n1", "note": "[Cyromazine]", "z-score of subpopulation abundance": 1.21},
      {"smiles": "O=c1[nH]c2ccccc2n1CCCN1CCC(n2c(=O)[nH]c3cc(Cl)ccc32)CC1", "note": "[Domperidone]", "z-score of subpopulation abundance": 0.88},
      {"smiles": "Oc1cc(Cl)ccc1Oc1ccc(Cl)cc1Cl", "note": "[Triclosan]", "z-score of subpopulation abundance": 2.06},
      {"smiles": "CC1(C)SC2C(N)C(=O)N2C1C(=O)O", "note": "(stereo not given) [6-Aminopenicillanic acid]", "z-score of subpopulation abundance": -0.72}
    ]}
  ]
}
